# Data as given in PubChem BioAssay (Tox21).
# Results filed as inconclusive are left out. Active and inactive are the calls of the source. Unless noted, calls come from the whole dose curve; as a rule, active = well fitted cell-killing curve with a large enough effect in the repeat runs; inconclusive = weak or mixed curves, or effect the other way; inactive = no such curve, though single readings can be large or run the other way.
# Biological target: Vitamin D3 receptor (Homo sapiens) (UniProt P11473)
# Experiment: qHTS assay to identify small molecule antagonists of the vitamin D receptor (VDR) signaling pathway (AID 743223; active = well fitted inhibition curve with a large enough effect in the signal ratio in the repeat runs, not every such curve was filed as active; the % refers to the signal ratio)
# Settings: VDR-UAS-bla HEK293T, beta-lactamase FRET ratio, 16 h; series mostly up to 61 µM
# Method in brief: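 Agonist 1alpha,25-dihydroxyvitamin D3 (3 nM in well) was added with each compound to VDR-bla cells preincubated 4 h. Cells stood 16 h at 37C, then FRET substrate 2 h at room temperature; fluorescence intensity recorded.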
# % is set by controls: 0 for no effect and ±100 for the full control effect.
# Vitamin D3 receptor (Homo sapiens), sequence (P11473 whole entry, looked up): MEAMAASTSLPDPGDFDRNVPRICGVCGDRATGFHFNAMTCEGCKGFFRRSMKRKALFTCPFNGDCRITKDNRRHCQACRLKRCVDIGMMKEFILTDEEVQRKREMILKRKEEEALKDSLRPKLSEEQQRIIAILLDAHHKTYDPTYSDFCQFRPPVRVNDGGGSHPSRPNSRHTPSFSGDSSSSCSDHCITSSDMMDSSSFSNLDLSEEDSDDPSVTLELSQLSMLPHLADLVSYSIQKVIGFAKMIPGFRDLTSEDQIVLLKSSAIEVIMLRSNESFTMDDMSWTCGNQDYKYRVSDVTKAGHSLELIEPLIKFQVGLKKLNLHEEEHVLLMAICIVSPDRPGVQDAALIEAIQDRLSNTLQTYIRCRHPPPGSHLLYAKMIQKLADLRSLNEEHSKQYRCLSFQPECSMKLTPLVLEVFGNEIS
SMILES,outcome,"activity change, negative = inhibition"
CC1=NN(c2cccc(S(=O)(=O)O)c2)C(=O)C1,inactive,–
CCCO[Si](OCCC)(OCCC)OCCC,inactive,–
C[C@H]1C[C@H]2[C@@H]3CCC4=CC(=O)C=C[C@]4(C)[C@H]3C(=O)C[C@]2(C)[C@@]1(O)C(=O)CO,inactive,–
CCCc1nn(C)c2c(=O)[nH]c(-c3cc(S(=O)(=O)N4CCN(C)CC4)ccc3OCC)nc12,inactive,–
CC1CCC(CO)CC1 (configuration not stated),inactive,–
CCN1CCOCC1,inactive,–
CC(C)NNC(=O)c1ccncc1,inactive,–
CCCC[N+](C)(CCCC)CCCC,inactive,–
CO/N=C(\C(=O)N[C@@H]1C(=O)N2C(C(=O)O)=C(CSc3nc(=O)c(O)nn3C)CS[C@H]12)c1csc(N)n1,inactive,–
CC/C=C\CCOC(C)OCC (configuration not stated),inactive,–
C[N+]12CCC(CC1)C(OC(=O)C(O)(c1ccccc1)c1ccccc1)C2 (configuration not stated),inactive,–
CCN[C@@H]1C[C@H](N)[C@@H](OC2OC(CN)=CCC2N)[C@H](O)[C@H]1O[C@H]1OC[C@](C)(O)[C@H](NC)[C@H]1O (some centres not stated),–,9.37% [at 0.628 µM] (inactive)
CCCCCCCCCCCCCCC(=O)O,inactive,–
O=C1NC(=O)C2CC=CCC12 (configuration not stated),inactive,–
N[C@H](C(=O)O)[C@@H](O)c1ccc(O)c(O)c1,inactive,–

# Test system: not listed separately
# Experiment: qHTS assay to identify small molecule agonists of the vitamin D receptor (VDR) signaling pathway - cell viability counter screen (AID 743224); note: nearly all actives have a fitted effect of over 50% in size
# Settings: VDR-bla HEK293T viability, CellTiter-Glo luminescence, 16 h; series mostly up to 62.6 µM
# Method in brief: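 VDR-bla cell line, quantitative HTS format; 16 h compound incubation (37C, 5% CO2); ATP-based CellTiter-Glo luminescence measured in the reporter assay wells.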
row,SMILES,outcome
1,C[N+]1(C)[C@@H]2CC(OC(=O)[C@H](CO)c3ccccc3)C[C@H]1[C@@H]1O[C@@H]12 (some centres not stated),inactive
2,CC1=NN(c2cccc(S(=O)(=O)O)c2)C(=O)C1,inactive
3,CC(=O)Nc1ccc(OCC(O)CNC(C)C)cc1 (configuration not stated),inactive
4,NS(=O)(=O)Cc1noc2ccccc12,inactive
5,C[C@H]1C[C@H]2[C@@H]3CCC4=CC(=O)C=C[C@]4(C)[C@H]3C(=O)C[C@]2(C)[C@@]1(O)C(=O)CO,inactive
6,CCCc1nn(C)c2c(=O)[nH]c(-c3cc(S(=O)(=O)N4CCN(C)CC4)ccc3OCC)nc12,inactive
7,CN(C)C(=O)Oc1cccc([N+](C)(C)C)c1,inactive
8,CC[C@H]1OC(=O)[C@H](C)[C@@H](O[C@H]2C[C@@](C)(OC)[C@@H](O)[C@H](C)O2)[C@H](C)[C@@H](O[C@@H]2O[C@H](C)C[C@H](N(C)C)[C@H]2O)[C@](C)(OC)C[C@@H](C)C(=O)[C@H](C)[C@@H](O)[C@]1(C)O,inactive
9,OCCCCCO,inactive
10,CCCCOCCOC(=O)COc1cc(Cl)c(Cl)cc1Cl,inactive
11,CC1(C)[C@@H]2CC[C@@]1(C)[C@H](O)C2,inactive
12,CC(CO)(CO)[N+](=O)[O-],inactive
13,O=C(CO)[C@@H](O)[C@H](O)[C@@H](O)CO,inactive
14,CC1CCC(CO)CC1 (configuration not stated),inactive
15,CC(C#N)(CCC(=O)O)N=NC(C)(C#N)CCC(=O)O (configuration not stated),inactive
16,CCCCS(=O)(=O)N[C@@H](Cc1ccc(OCCCCC2CCNCC2)cc1)C(=O)O,inactive
17,CCN1CCOCC1,inactive
18,C[C@@H]1C[C@H]2[C@@H]3C[C@H](F)C4=CC(=O)C(Cl)=C[C@]4(C)[C@@]3(F)[C@@H](O)C[C@]2(C)[C@@]1(O)C(=O)CO,inactive

row,SMILES,outcome
1,CC(C)NNC(=O)c1ccncc1,inactive
2,NC(=O)Cc1cccc2ccccc12,inactive
3,CCCC[N+](C)(CCCC)CCCC,inactive
4,CCOC(=O)c1ccccc1,inactive
5,CCC(C)(CN(C)C)OC(=O)c1ccccc1 (configuration not stated),inactive
6,C=CN1CCCCCC1=O,inactive
7,C1CCC2(CCCCO2)OC1,inactive
8,CO/N=C(\C(=O)N[C@@H]1C(=O)N2C(C(=O)O)=C(CSc3nc(=O)c(O)nn3C)CS[C@H]12)c1csc(N)n1,inactive
9,C[N+]1(CC2COC(c3ccccc3)(c3ccccc3)O2)CCCCC1 (configuration not stated),inactive
10,CCCCCCCCCCCCSC,inactive
11,CC(C)c1ccc2ncccc2c1,inactive
12,CC(=O)N1C[C@H](O)C[C@H]1C(=O)O,inactive
13,C[N+]12CCC(CC1)C(OC(=O)C(O)(c1ccccc1)c1ccccc1)C2 (configuration not stated),inactive
14,CCCCCCCCCCCCCCC(=O)O,inactive
15,O=C1NC(=O)C2CC=CCC12 (configuration not stated),inactive
16,N[C@H](C(=O)O)[C@@H](O)c1ccc(O)c(O)c1,inactive
17,COc1ccnc(CS(=O)c2nc3cc(OC(F)F)ccc3[nH]2)c1OC (configuration not stated),inactive

# Test system: not listed separately
# Experiment: qHTS assay to identify small molecule antagonists of the vitamin D receptor (VDR) signaling pathway - cell viability counter screen (AID 743225); note: nearly all actives have a fitted effect of over 50% in size
# Settings: VDR-bla HEK293T viability, CellTiter-Glo luminescence, 16 h; series mostly up to 61 µM
# Method in brief: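 Luminescent cell viability (CellTiter-Glo) in VDR-bla HEK 293T cells after 16 h compound exposure at 37C in the presence of 3 nM final 1-alpha,25-dihydroxy vitamin D3.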
SMILES,outcome,"viability change, negative = cytotoxic"
C[N+]1(C)[C@@H]2CC(OC(=O)[C@H](CO)c3ccccc3)C[C@H]1[C@@H]1O[C@@H]12 (some centres not stated),inactive,–
NS(=O)(=O)Cc1noc2ccccc12,inactive,–
CCCO[Si](OCCC)(OCCC)OCCC,inactive,–
C[C@H]1C[C@H]2[C@@H]3CCC4=CC(=O)C=C[C@]4(C)[C@H]3C(=O)C[C@]2(C)[C@@]1(O)C(=O)CO,inactive,–
CCCc1nn(C)c2c(=O)[nH]c(-c3cc(S(=O)(=O)N4CCN(C)CC4)ccc3OCC)nc12,inactive,–
CN(C)C(=O)Oc1cccc([N+](C)(C)C)c1,inactive,–
CC[C@H]1OC(=O)[C@H](C)[C@@H](O[C@H]2C[C@@](C)(OC)[C@@H](O)[C@H](C)O2)[C@H](C)[C@@H](O[C@@H]2O[C@H](C)C[C@H](N(C)C)[C@H]2O)[C@](C)(OC)C[C@@H](C)C(=O)[C@H](C)[C@@H](O)[C@]1(C)O,inactive,–
OCCCCCO,inactive,–
CCCCOCCOC(=O)COc1cc(Cl)c(Cl)cc1Cl,inactive,–
CC(CO)(CO)[N+](=O)[O-],inactive,–
O=C(CO)[C@@H](O)[C@H](O)[C@@H](O)CO,inactive,–
CC1CCC(CO)CC1 (configuration not stated),inactive,–
CC(C#N)(CCC(=O)O)N=NC(C)(C#N)CCC(=O)O (configuration not stated),inactive,–
CCN1CCOCC1,inactive,–
CCCC[N+](C)(CCCC)CCCC,inactive,–
CCOC(=O)c1ccccc1,inactive,–
CCC(C)(CN(C)C)OC(=O)c1ccccc1 (configuration not stated),inactive,–
C=CN1CCCCCC1=O,inactive,–
C1CCC2(CCCCO2)OC1,inactive,–
CO/N=C(\C(=O)N[C@@H]1C(=O)N2C(C(=O)O)=C(CSc3nc(=O)c(O)nn3C)CS[C@H]12)c1csc(N)n1,inactive,–
CCCCCCCCCCCCSC,inactive,–
CC(=O)N1C[C@H](O)C[C@H]1C(=O)O,inactive,–
C[N+]12CCC(CC1)C(OC(=O)C(O)(c1ccccc1)c1ccccc1)C2 (configuration not stated),inactive,–
CCN[C@@H]1C[C@H](N)[C@@H](OC2OC(CN)=CCC2N)[C@H](O)[C@H]1O[C@H]1OC[C@](C)(O)[C@H](NC)[C@H]1O (some centres not stated),–,2.46% [at 0.628 µM] (inactive)
CCCCCCCCCCCCCCC(=O)O,inactive,–
O=C1NC(=O)C2CC=CCC12 (configuration not stated),inactive,–
N[C@H](C(=O)O)[C@@H](O)c1ccc(O)c(O)c1,inactive,–
